Screens from PubChem BioAssay.
GLP-1R agonist = qHTS of GLP-1 Receptor Agonists | Potency, µM (top dose mostly 45.6 µM), actives largely listed as activators | actives 0.007% (n = 380,000) | Glucagon-like peptide 1 receptor (Homo sapiens), P43220 | HEK293 GLP-1R CRE-luciferase, luminescence, 4-6 h; cells express a hypersensitive GLP-1R form
Target sequence (P43220 whole entry, looked up): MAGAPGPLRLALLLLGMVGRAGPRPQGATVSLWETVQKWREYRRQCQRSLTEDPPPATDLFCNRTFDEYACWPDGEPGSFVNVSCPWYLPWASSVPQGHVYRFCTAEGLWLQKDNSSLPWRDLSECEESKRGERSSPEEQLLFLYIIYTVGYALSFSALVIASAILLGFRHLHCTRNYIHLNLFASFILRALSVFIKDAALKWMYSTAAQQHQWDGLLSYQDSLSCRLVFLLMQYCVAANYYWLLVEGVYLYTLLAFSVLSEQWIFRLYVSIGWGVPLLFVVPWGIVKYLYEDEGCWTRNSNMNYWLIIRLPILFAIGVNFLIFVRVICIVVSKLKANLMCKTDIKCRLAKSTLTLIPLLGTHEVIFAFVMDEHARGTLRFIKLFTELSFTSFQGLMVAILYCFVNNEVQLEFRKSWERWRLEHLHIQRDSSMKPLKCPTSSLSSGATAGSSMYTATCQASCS
GLP1R cytotox = qHTS of GLP-1 Receptor Inverse Agonists: Cytotox Screen; HEK293 cAMP-luciferase reporter cells, luminescence, 24 h; Potency, µM (highest dose often 38.3 µM), usual class: inhibitors; actives 0.13% (n = 410,000); AID 624418, 2012;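 also: loss of luciferase light is scored as toxicity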
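To flag toxic compounds, the library was rerun on cells for 24 hr at 37 deg C and 5% CO2. Viability-linked luminescence was captured 12 min after adding luciferase detection reagent.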
GLP1R inv ag = qHTS of GLP-1 Receptor Inverse Agonists (Inhibition Mode); HEK293 GLP-1R CRE-luciferase, luminescence, 24 h; GLP-1R form is constitutively active; Glucagon-like peptide 1 receptor (Homo sapiens), P43220; AID 624417, 2012; Potency, µM (top dose mostly 38.3 µM), usual class: inhibitors; actives 1.6% (n = 410,000); also: nearly all actives have a fitted effect of over 55% in size
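Stable HEK293 clone (constitutively active GLP-1R + cAMP-response luciferase); 200 cells/uL plated, 12 h pre-culture, compound 24 hr, 37 deg C/5% CO2; detection reagent 12 min RT; luminescence.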
p53 reactivation = qHTS assay for re-activators of p53 using a Luc reporter; actives 0.063% (n = 320,000); AID 504706, 2011; Potency, µM (top dose mostly 92.2 µM), actives largely listed as activators; H1299 p53-A138V BP100-luciferase reporter, luminescence, 24 h; also: nearly all actives have a fitted effect of over 45% in size
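p53-null H1299 cells stably carrying temperature-sensitive p53-A138V and a BP100-luciferase reporter were pinned with compounds (4-point, 1:5 series) and held 24 hrs at 37 deg C. Luminescence was read 10 min after detection reagent.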
ClpP mod = qHTS Assay for Activators of ClpP; ATP-dependent Clp protease proteolytic subunit (Bacillus subtilis (strain 168)), P80244; purified B. subtilis ClpP, FRET peptide cleavage, 20 min; Potency, µM (titrated, usually from 57.5 µM); actives 1.9% (n = 340,000); active = well fitted falling curve with a large enough effect; inconclusive = small, poorly fitted or top-dose-only effect; inactive = no such curve, though single readings can be large or run the other way; also: the source files actives as falling curves though it sought activators and does not explain the sign; nearly all actives have a fitted effect of over 65% in size
Target sequence (P80244 whole entry, looked up): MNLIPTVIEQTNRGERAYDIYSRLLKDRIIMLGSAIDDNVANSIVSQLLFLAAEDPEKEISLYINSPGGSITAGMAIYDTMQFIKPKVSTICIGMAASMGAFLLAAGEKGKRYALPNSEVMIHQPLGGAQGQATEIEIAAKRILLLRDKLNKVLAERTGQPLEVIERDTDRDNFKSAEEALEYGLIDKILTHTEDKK
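FRET quenching reversal measured ClpP activation: 10 microg/mL B. subtilis ClpP at pH 8 with the FRET-FV decapeptide, read at 430 nm after 320 nm excitation. The 20-min minus 0-min signal was scaled between DMSO/no-enzyme wells and ADEP (5.8 microM final).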
LDHA inh = qHTS assay for inhibitors of human lactate dehydrogenase. L-lactate dehydrogenase A chain (Homo sapiens), P00338. purified LDHA, NADH/diaphorase-resazurin fluorescence; active compounds read low. activity change, % (values are at about 110 or 230 µM). actives 0.15% (n = 480,000). AID 1347041, 2019; in the data active = activity change below about -30%; inconclusive = mostly about -25% to -30%
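Resorufin fluorescence (ex540/em590), read at 0 and 20 min after diaphorase/resazurin addition, reports the NADH left after a 5 min room-temperature reaction of 2 nM human LDH5 with 0.06 mM NADH and 0.2 mM pyruvate.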
Each line names hits and unclear results; the compound was inactive in the other large screens. Compounds with a hit are over-represented: about 2.9% of the library has one in this group of screens. Unless noted, calls follow the shape of the dose curve; as a rule, active = well fitted curve in the direction sought with a large enough effect; inconclusive = small, poorly fitted or top-dose-only effect, or another doubt; inactive = no such curve, though single readings can be large; an effect the other way counts as inactive or inconclusive.

COc1ccc(C=Cc2ccc3ccccc3n2)c(OC)c1	GLP1R inv ag 4.47µM (no result: p53 reactivation)
O=C(O)c1csc(-n2nc(-c3ccccc3)cc2C(F)(F)F)n1	LDHA inh -87.4
O=C(NCC1CCCO1)C(c1cccs1)N(C(=O)c1ccc(-c2ccccc2)[nH]1)C1CCCC1 (centres undefined)	GLP1R inv ag 10µM
CC(=O)NC(c1ccc2ccccc2c1)c1ccc2cccnc2c1O (centres undefined)	GLP1R cytotox inconclusive, GLP1R inv ag inconclusive (no result: p53 reactivation, ClpP mod)
Fc1cccc(CN2CCN(C(=S)NCCc3ccccc3)CC2)c1	none (no result: ClpP mod)
COc1ccc(-c2cc(C(F)(F)F)nc(SCC(=O)NCc3cnn(C)c3C)n2)cc1OC	ClpP mod 28.2µM
CC(C)n1ncc2c(C(=O)NCCc3ccc(S(N)(=O)=O)cc3)cc(C3CC3)nc21	ClpP mod 32µM
Cc1ccc2cc(C(c3nnnn3C3CCCC3)N(Cc3ccccc3)Cc3ccco3)c(=O)[nH]c2c1 (centres undefined)	p53 reactivation inconclusive, ClpP mod 22µM
COC(=O)C1=C(N)Oc2cc(C)n(CC3CCCO3)c(=O)c2C1c1ccccc1OC (centres undefined)	none
Cc1cccc(N2C(=O)CC(Sc3nc(-c4ccccc4)c4cc(Cl)ccc4n3)C2=O)c1 (centres undefined)	ClpP mod 28µM
O=C(Nc1ccc(N2CCCCC2)c(C(=O)O)c1)c1ccco1	none
Oc1ccc(C[C@H]2CN([C@@H](Cc3ccc(O)cc3)CN3CCC[C@@H]3CN3C(=S)NC[C@@H]3Cc3ccccc3)C(=S)N2CCc2ccccc2)cc1	GLP1R inv ag inconclusive (no result: p53 reactivation)
CCN(CC)c1ccc(NC(=O)/C=C/c2cc(Br)ccc2OC)cc1	GLP1R cytotox inconclusive, GLP1R inv ag inconclusive
COc1ccc2c(c1)CC/C2=N\OC(=O)c1ccccc1OC	GLP1R cytotox 10µM
O=C(CNc1ccc(Br)cc1)Nc1ccc(S(=O)(=O)N2CCCC2)cc1	GLP1R inv ag 10µM
CN(C)CC/C=C1\c2ccc(F)cc2Sc2cc(F)c(Cl)cc21	GLP1R cytotox inconclusive, GLP1R inv ag 7.94µM (no result: p53 reactivation)
CN(C)CCN1CC(C(=O)O)CC1=O (centres undefined)	none
CCCCn1c(N)c(N(CCOC)C(=O)CCCc2nc3ccccc3s2)c(=O)[nH]c1=O	ClpP mod 35µM
COc1ccc(CC(=O)NCc2ccccc2)cc1S(=O)(=O)N1CCOCC1	none
c1ccc(-c2ccc(-c3cnc4n3CCCCC4)cc2)cc1	GLP1R cytotox inconclusive, GLP1R inv ag 5µM, ClpP mod inconclusive
O=C1CCCN2N=C(SCC(=O)N3N=C(c4ccc(Br)cc4)CC3c3ccc(F)cc3)SC2=N1 (centres undefined)	GLP1R inv ag inconclusive
OCCCN1CCN(CCCOc2ccccc2-c2ccccc2)CC1	none
CCOC(=O)C1=C(COC(=O)C2CC(=O)N(c3ccccc3CC)C2)NC(=O)NC1C (centres undefined)	none (no result: p53 reactivation)
CCOC(=O)C1CCN(C(=O)Cn2nc(C)n3c(cc4c(OC)cccc43)c2=O)CC1	ClpP mod 2.8µM (no result: GLP-1R agonist, p53 reactivation)
CN(CC1COc2ccccc2O1)S(=O)(=O)N1CCOCC1 (centres undefined)	none (no result: GLP-1R agonist, GLP1R cytotox, GLP1R inv ag, p53 reactivation, ClpP mod)
CN(C)CCOCCOc1ccc(Cl)cc1C(C)(C)C	GLP1R cytotox inconclusive, GLP1R inv ag 5.6µM (no result: ClpP mod)
COc1cc(NC(=O)c2ccc(Cl)cc2Cl)ccc1-c1cc2ccccc2oc1=O	none
CC1CCC2(CC1)Nc1ccccc1C(=O)N2c1ccccc1 (centres undefined)	ClpP mod 28.2µM
O=C(CSc1nccn1Cc1ccccc1)Nc1ccccc1	none
OCCN1CCN(CC(O)COC(c2ccc(F)cc2)c2ccc(F)cc2)CC1 (centres undefined)	GLP1R inv ag 3.55µM, LDHA inh inconclusive (no result: ClpP mod)
COc1ccc(NC(=O)c2cc(Cl)ccc2Cl)c([N+](=O)[O-])c1	ClpP mod 28µM
COc1ccc(NS(=O)(=O)c2cccc(C(=O)NCC(c3ccc(OC)cc3)N3CCOCC3)c2)cc1 (centres undefined)	GLP1R cytotox inconclusive (no result: ClpP mod)
O=C(Nc1ccccc1Cl)c1cc(=O)c2ccccc2o1	p53 reactivation inconclusive
Oc1[nH]c2ccccc2c1N=Nc1ccccc1	p53 reactivation 28µM (no result: ClpP mod)
OC(c1ccccc1)c1nc2ccccc2[nH]1 (centres undefined)	ClpP mod 15.8µM (no result: p53 reactivation)
O=C(N/N=C/C(Cl)=C\c1ccccc1)c1cnccn1	p53 reactivation 12.6µM
COc1cccc(C(=O)Nc2cccc(C(C)=O)c2)c1	p53 reactivation inconclusive
Cc1ccc(C2C=C(c3ccccc3)Nc3nc(NS(=O)(=O)c4ccc(C)cc4)nn32)cc1 (centres undefined)	none (no result: GLP-1R agonist, p53 reactivation)
Cc1ccc(CSc2ncnc3c2cnn3-c2ccc(C)cc2)cc1	none
O=C(NCc1ccccc1)C(c1ccccc1)n1c(-c2ccccn2)nc2ccccc21 (centres undefined)	GLP1R inv ag 7.9µM, ClpP mod inconclusive (no result: GLP-1R agonist, p53 reactivation)
COc1ccc(-c2nc(CN3CCN(C(=O)NC(C)C)CC3)c(C)o2)cc1	none (no result: GLP-1R agonist, GLP1R cytotox, GLP1R inv ag, p53 reactivation, ClpP mod)
CC1CCCCC1NC(=S)NC(=O)c1cccs1 (centres undefined)	GLP1R cytotox inconclusive, GLP1R inv ag 8.91µM
OC(CNC1CCCC1)COc1ccc(-c2ccccc2)cc1 (centres undefined)	GLP1R inv ag 8.91µM
CCc1ccc(NC(=O)c2cnn3ccccc23)cc1	GLP1R inv ag 5µM
COc1ccccc1C(=O)NC1CCCCCCC1	GLP1R inv ag 7.1µM, p53 reactivation inconclusive
Clc1ccc(Cn2nc(-c3ccccc3)nc2-c2ccccc2)cc1	GLP1R inv ag 7.9µM, p53 reactivation inconclusive
Cc1ccccc1CNc1ccccc1C(N)=O	none (no result: GLP-1R agonist, GLP1R cytotox, GLP1R inv ag, p53 reactivation, ClpP mod)
COc1ccccc1NC(=S)NC(=O)CCCOc1ccc(Cl)cc1Cl	none
Cc1cc(C)nc(SCC(=O)c2ccc(O)c(O)c2)n1	none
O=C1C=C(c2ccc(OC(F)(F)F)cc2)C[C@@H](c2ccc(Cl)cc2)C1	GLP1R cytotox inconclusive, GLP1R inv ag 10µM
O=C(CNC(=O)c1ccco1)Nc1cc(Cl)ccc1N1CCOCC1	ClpP mod 28µM
CC(C)CC(O)(CC(C)C)C(=O)NNc1ccccc1	GLP1R inv ag 5.6µM
CN(C)S(=O)(=O)c1cccc(NC(=O)COC(=O)c2ccc3ccccc3n2)c1	none
